Consider 40 compounds from PubChem BioAssay (Tox21).

Results filed as inconclusive are left out. Unmarked numbers belong to inactive results. Active and inactive are the calls of the source. The call rests on the fitted dose curve.
On the % scale 0 is the no-effect control and ±100 the full control effect.

The nature of the experiment: qHTS assay to identify small molecule antagonists of the estrogen receptor alpha (ER-alpha) signaling pathway using the BG1 cell line (AID 743080).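 Further: BG1 cells stimulated with 17beta-estradiol alongside compound; nearly all actives have a fitted effect of over 25% in size.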 The following applies: BG1Luc4E2 ERE-luciferase antagonist mode, luminescence; series mostly up to 70.3 µM. An excerpt: National Center for Advancing Translational Sciences [NCATS]
NIH Chemical Genomics Center [NCGC]
U.S. Environmental Protection Agency [EPA]
National Institutes of Environmental Health Sciences [NIEHS]
National Toxicology Program [NTP]
U.S. Food and Drug Administration [FDA]
Estrogen receptor (ER), a nuclear hormone receptor, plays an important role in development, metabolic homeostasis and reproduction. Endocrine disrupting chemicals (EDCs) and their interactions with steroid hormone receptors like ER causes disruption of normal endocrine function. Therefore, it is important to understand the effect of environmental chemicals on the ER signaling pathway. To identify ER antagonists, BG1-Luc-4E2 cell line (provided by Dr. Michael Denison from University of California) has been used to screen the Tox21 10K compound library. BG1Luc4E2 cell line endogenously expresses full-length ER-alpha and is stably transfected with a plasmid containing four estrogen responsive elements (ERE) upstream of a luciferase reporter gene.
Tox21 Assay Protocol Summary:
BG1-Luc-4E2 cells were cultured in phenol red free assay medium containing 10% charcoal stripped FBS for 5 days before the assay was performed. The cells were dispensed at 4,000 cells/4 uL of assay medium per well into white wall/solid-bottom 1536-well plates using a Multidrop Combi (ThermoFisher Scientific, Waltham, MA) dispenser. The assay plates were incubated at a 37C and 5% CO2 for 24 h, and then 23 nL of compounds dissolved in DMSO, positive controls or DMSO only was transferred to the assay plate using a Pintool station (Kalypsys, San Diego, CA), followed by addition of 1 uL of 17beta-estradiol in assay medium using a Flying Reagent Dispenser (Aurora Discovery, San Diego, CA). After the plates were incubated at 37 C and 5% CO2 for 21.5 h, 1 uL of CellTiter-Fluor reagent (Promega, Madison, WI) of measuring cytotoxicity was added using Flying Reagent Dispenser (FRD) to each well. The assay plates were incubated at 37 C and 5% CO2 for additional 30 min and the fluorescence intensity was quantified by a ViewLux plate reader (PerkinElmer, Shelton, CT). For measuring luciferase reporter gene activity, 4 uL of ONE-Glo reagent (Promega) was added to each plate using an FRD and luminescence was quantified by a ViewLux plate reader after 30 min incubation at room temperature.
Turning to `COc1ccc2c(c1)c1c3n2CCN(C)C3=NCC1`, the result was inactive.
Regarding `CC1CCc2c(N3CCC(O)CC3)c(F)cc3c(=O)c(C(=O)O)cn1c23` (stereo not given), the outcome was inactive.
Still for that read-out and setting: with `C[C@H]1[C@@H](c2ccccc2)NC(=O)N1C` the entry was “inactive”.
As to `NCC1(Cc2noc(=O)[nH]2)CCCCC1`, the compound was classed as inactive.
For the compound `Cn1nnc2c(C(N)=O)ncn2c1=O`, the call was inactive.
`CC1c2ccccc2CN1NC(=O)c1ccc(Cl)c(S(N)(=O)=O)c1` (stereo not given): the outcome was inactive.
On the same count and under the same terms, with `CCCCCCCCCCOC(C)=O` the entry was “inactive”.
Regarding `OC[C@H]1O[C@@H](O[C@@H]2[C@@H](CO)O[C@](O)(CO)[C@H]2O)[C@H](O)[C@@H](O)[C@H]1O`, the call was inactive.
The same measure, in the same setting: with `CC(CO)(CO)CO` the entry was “inactive”; with `COC(=O)/C=C\C(=O)O`, “inactive”.
For `O=C(NCN1CCOCC1)c1cnccn1`, the compound was called inactive.
`N#Cc1ccccc1O`: the call was inactive.
As to `CC(=O)CCC1=C(C)CCCC1(C)C`, the result was inactive.
Consider `CC(=O)CC(=O)OC(C)(C)C`, for which the result was inactive.
Same read-out and setting: with `N[C@@H](CSCCCO)C(=O)O` the entry was “inactive”.
Still for that read-out and setting: next, `CCCCCC(C)O` (stereo not given): “inactive”.
Turning to `C=CCCCC`, the result was inactive.
Regarding `C=CCSSCCC`, the result was inactive.
On the same count and under the same terms, with `OC1OCCOC1O` (stereo not given) the entry was “inactive”; with `CCC[C@@H]1C[C@@H](C(=O)N[C@@H]([C@H]2O[C@H](SC)[C@H](O)[C@@H](O)[C@H]2O)[C@@H](C)O)N(C)C1`, “inactive”; with `CC1(C)[C@H]2CC[C@](C)(C2)[C@H]1O`, “inactive”.
For `CCC/C=C(\C=O)CC`, the call was inactive.
Same read-out and setting: next, `COc1nc(N)nc2nc[nH]c12`: “inactive”; `CSc1cnccn1`: “inactive”.
The same measure, in the same setting: with `CC1=C(C(=O)O)N2C(=O)[C@@H](NC(=O)[C@H](N)C3=CCC=CC3)[C@H]2SC1` the entry was “inactive”; with `CCO[Si](CC)(OCC)OCC`, “inactive”; with `CC(C)COC(=O)c1ccccc1`, “inactive”.
Still for that read-out and setting: with `CCC(C)C(C)=O` (stereo not given) the entry was “inactive”.
Consider `CCCc1ccc(O)cc1`, for which the outcome was inactive.
The same measure, in the same setting: next, `c1ccc2c(CC3=NCCN3)cccc2c1`: “inactive”; `OCC1CCC(CO)CC1` (stereo not given): “inactive”; `OCCN1CCOCC1`: “inactive”.
On the same count and under the same terms, with `O=C(O)CNC(=O)CNC(=O)CNC(=O)CSC(=O)c1ccccc1` the entry was “inactive”.
As for `CN(C)CCCO[C@@H]1[C@H]2OC(C)(C)O[C@H]2O[C@@H]1C(O)CO` (stereo not given in full), the call was inactive.
With `CCNC(=O)NCc1cccc(Cl)c1`, the compound was classed as inactive.
Still for that read-out and setting: with `CC(C)C1OCCN1CCOC(=O)NCCCCCCNC(=O)OCCN1CCOC1C(C)C` (stereo not given) the entry was “inactive”; with `Fc1ccccc1`, “inactive”.
Regarding `O=C1c2ccccc2C(=O)c2cc(Cl)ccc21`, the activity change, negative = inhibition is 1.09% [at 8.47 µM].
On to `CC(=O)OCC(=O)Nc1cc(C#N)cc(NC(=O)COC(C)=O)c1Cl`, for which the outcome was inactive.
Same read-out and setting: with `COC(=O)c1cccc(Cl)c1` the entry was “inactive”.
